# Laboratory results taken from the supplement of paper PMC10849652.
# Targets with a hit are over-represented here; the source holds about 7,900 in all. About 0.6% of all pairs of compound and target were hits. Unmarked numbers belong to inactive results.
# Compound: C1=CC=C(C=C1)[C@H](COC2=CC3=C(C=C2)NC(=O)N3)NC(=O)C4=CC=CN(C4=O)CC5=CC(=C(C=C5)F)F
# Experiment: log2 fold change, soluble protein after heating vs DMSO (PISA); higher = thermal stabilisation; K562 cells, 10 uM, 30 min; active = over 0.2 and 3.5 SD of the protein, either way, in both replicates (recomputed)
# Summary of the method: (§1)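 Quantification of soluble protein used TMTpro 16plex LC-MS/MS, with channel sums equalised. Samples were the supernatant after 21,000xg for 90 min of pooled aliquots from K562 cells (2×10^6 cells/mL) treated with 10 μM compound for 30 min, heated for 3 min over 48°C-58°C, and extracted in PBS with 0.5% NP-40 at 4°C. Values, from duplicates, describe thermal stability against control samples on a log2 fold-change scale.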
# Chain of UniProt Q9BUB5 (Q9BUB5 whole entry, looked up): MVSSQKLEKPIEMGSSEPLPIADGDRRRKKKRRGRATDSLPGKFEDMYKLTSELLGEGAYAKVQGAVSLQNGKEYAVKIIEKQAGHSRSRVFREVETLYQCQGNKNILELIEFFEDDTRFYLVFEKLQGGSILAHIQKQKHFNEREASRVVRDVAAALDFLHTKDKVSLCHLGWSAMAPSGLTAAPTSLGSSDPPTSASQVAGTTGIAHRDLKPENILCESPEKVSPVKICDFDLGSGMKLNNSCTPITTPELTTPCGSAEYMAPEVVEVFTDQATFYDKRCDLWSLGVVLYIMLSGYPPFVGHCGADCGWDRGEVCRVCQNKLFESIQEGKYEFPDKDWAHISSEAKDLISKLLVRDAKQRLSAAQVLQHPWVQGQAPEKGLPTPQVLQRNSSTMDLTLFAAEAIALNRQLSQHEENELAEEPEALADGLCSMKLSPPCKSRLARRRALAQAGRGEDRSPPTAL
# Chain of UniProt P56556 (P56556 whole entry, looked up): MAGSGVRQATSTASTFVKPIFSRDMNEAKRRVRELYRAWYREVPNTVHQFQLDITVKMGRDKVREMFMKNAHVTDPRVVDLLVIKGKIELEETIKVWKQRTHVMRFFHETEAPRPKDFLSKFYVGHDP
# Chain of UniProt O75438 (O75438 whole entry, looked up): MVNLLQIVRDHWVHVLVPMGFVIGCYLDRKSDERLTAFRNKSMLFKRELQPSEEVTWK
# Chain of UniProt Q9BV86 (Q9BV86 whole entry, looked up): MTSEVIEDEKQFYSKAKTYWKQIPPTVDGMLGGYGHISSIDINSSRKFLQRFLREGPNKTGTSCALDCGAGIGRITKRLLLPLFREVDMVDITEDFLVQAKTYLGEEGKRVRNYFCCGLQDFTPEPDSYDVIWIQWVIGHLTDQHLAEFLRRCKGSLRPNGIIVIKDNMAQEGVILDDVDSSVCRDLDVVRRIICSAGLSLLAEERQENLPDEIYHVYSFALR
# Chain of UniProt Q15746 (Q15746 whole entry, looked up): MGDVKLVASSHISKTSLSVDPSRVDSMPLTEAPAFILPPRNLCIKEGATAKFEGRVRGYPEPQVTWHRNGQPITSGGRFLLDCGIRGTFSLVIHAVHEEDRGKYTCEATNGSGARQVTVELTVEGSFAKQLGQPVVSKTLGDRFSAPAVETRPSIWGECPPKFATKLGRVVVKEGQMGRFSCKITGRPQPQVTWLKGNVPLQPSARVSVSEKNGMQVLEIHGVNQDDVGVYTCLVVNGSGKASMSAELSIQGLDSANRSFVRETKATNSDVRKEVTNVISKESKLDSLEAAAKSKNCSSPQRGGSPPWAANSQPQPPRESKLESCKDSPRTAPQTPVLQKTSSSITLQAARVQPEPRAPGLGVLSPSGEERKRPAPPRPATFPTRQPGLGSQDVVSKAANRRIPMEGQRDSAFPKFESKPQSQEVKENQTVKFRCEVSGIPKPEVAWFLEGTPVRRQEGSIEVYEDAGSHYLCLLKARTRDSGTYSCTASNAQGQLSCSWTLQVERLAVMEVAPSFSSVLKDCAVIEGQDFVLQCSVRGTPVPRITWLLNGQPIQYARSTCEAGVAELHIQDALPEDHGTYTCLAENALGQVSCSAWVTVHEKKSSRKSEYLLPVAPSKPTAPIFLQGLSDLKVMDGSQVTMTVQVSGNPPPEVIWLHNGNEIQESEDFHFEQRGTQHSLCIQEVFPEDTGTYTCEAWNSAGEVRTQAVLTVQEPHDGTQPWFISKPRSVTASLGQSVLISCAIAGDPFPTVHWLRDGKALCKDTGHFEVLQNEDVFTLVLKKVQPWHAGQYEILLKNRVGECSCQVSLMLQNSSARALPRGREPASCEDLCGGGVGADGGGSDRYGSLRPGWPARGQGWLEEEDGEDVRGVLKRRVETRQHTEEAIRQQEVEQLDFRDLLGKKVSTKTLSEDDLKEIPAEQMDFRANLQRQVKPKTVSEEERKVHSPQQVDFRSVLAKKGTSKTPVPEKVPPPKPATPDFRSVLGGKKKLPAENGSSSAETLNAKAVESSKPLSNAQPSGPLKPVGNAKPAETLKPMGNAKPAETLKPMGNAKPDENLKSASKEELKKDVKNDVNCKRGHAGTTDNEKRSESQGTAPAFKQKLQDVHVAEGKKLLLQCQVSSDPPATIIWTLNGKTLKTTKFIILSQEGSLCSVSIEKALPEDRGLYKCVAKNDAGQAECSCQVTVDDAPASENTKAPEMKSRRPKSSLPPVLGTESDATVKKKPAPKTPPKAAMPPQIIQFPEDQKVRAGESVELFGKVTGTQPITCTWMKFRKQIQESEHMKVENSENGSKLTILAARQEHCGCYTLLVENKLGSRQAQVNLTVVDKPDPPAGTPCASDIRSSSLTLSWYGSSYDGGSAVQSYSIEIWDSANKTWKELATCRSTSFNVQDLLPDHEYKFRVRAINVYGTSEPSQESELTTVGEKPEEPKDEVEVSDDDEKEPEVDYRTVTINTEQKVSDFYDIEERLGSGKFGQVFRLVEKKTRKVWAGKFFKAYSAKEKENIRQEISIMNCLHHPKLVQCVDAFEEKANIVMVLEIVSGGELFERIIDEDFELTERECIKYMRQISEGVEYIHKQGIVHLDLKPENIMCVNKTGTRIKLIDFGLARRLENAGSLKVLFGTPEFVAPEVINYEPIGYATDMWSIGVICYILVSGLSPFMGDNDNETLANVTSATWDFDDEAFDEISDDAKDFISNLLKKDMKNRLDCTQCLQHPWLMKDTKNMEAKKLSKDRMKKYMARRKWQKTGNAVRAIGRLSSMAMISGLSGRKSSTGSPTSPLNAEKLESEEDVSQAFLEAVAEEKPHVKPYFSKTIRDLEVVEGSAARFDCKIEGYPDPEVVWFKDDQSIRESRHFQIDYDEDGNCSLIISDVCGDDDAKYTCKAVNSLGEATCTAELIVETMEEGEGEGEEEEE
# Chain of UniProt Q9BZF1 (Q9BZF1 whole entry, looked up): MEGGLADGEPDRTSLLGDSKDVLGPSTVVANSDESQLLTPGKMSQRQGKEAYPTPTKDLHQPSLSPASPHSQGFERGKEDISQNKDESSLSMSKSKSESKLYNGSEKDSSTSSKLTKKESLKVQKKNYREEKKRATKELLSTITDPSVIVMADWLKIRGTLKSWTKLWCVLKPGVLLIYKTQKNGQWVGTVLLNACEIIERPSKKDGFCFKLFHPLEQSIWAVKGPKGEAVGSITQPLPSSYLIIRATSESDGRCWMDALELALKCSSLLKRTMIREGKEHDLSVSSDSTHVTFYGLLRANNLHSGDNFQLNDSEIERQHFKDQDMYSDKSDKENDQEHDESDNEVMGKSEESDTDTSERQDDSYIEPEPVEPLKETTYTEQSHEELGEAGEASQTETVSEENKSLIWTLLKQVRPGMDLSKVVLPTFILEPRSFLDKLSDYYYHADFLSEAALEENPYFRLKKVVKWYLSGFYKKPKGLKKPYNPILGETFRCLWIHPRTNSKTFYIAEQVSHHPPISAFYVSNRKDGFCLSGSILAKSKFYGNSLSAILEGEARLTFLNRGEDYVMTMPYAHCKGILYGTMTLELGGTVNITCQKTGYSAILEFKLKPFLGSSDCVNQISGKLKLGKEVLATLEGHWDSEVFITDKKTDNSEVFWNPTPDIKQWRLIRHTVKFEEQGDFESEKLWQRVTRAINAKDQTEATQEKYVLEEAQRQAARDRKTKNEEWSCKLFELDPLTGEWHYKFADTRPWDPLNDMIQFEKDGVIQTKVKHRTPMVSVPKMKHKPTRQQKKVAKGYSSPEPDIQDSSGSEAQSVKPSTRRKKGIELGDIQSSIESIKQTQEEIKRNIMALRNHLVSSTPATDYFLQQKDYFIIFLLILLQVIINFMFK
# Chain of UniProt Q99747 (Q99747 whole entry, looked up): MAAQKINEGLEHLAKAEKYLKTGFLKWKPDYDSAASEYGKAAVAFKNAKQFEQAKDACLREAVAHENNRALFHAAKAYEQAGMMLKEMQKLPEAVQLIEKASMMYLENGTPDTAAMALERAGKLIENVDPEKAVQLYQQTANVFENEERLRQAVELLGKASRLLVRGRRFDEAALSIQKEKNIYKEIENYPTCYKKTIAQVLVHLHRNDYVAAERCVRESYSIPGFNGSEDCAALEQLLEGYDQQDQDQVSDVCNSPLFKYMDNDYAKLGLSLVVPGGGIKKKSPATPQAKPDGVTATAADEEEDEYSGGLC
# Chain of UniProt Q9HAN9 (Q9HAN9 whole entry, looked up): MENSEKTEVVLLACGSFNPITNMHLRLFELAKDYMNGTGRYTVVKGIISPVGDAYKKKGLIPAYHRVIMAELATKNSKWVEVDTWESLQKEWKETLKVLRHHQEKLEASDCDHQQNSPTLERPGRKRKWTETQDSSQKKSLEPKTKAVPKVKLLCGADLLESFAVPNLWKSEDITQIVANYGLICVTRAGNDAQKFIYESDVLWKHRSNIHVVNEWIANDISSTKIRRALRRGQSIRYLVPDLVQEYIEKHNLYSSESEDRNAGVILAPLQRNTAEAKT
# Chain of UniProt Q9H019 (Q9H019 whole entry, looked up): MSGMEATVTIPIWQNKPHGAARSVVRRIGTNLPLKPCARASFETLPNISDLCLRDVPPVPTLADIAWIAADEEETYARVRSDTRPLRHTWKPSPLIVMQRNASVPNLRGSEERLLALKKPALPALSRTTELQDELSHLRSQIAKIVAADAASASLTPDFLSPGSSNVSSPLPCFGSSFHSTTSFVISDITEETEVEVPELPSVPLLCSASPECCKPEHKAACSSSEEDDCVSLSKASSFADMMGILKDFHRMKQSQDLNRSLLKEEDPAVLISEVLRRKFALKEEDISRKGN
# Chain of UniProt P03891 (P03891 whole entry, looked up): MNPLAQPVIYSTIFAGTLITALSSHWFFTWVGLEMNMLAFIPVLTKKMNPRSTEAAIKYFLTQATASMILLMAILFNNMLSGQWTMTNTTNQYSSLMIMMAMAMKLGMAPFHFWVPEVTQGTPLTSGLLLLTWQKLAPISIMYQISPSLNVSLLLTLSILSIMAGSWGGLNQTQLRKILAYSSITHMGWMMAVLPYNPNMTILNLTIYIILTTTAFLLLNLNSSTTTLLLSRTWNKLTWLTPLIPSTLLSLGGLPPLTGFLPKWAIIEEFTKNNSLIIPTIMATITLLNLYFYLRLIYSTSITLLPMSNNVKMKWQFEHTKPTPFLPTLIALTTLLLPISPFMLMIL
row,Target,log2 fold change
1,NIPSNAP2 (UniProt C9J7B1),-0.069
2,NAT14 (UniProt Q8WUY8),-0.059
3,PAAF1 (UniProt Q9BRP4),-0.012
4,MKNK1 (UniProt Q9BUB5),-0.056
5,MRPL34 (UniProt Q9BQ48),0
6,NIBAN1 (UniProt Q9BZQ8),-0.017
7,OSBPL8 (UniProt Q9BZF1),-0.051
8,NMNAT1 (UniProt Q9HAN9),0.1
9,NRGN (UniProt Q92686),0.048
10,MSH2 (UniProt P43246),-0.041
11,NDUFA6 (UniProt P56556),-0.017
12,NDUFB1 (UniProt O75438),-0.004
13,NME2P1 (UniProt O60361),-0.171
14,NCOR1 (UniProt O75376),-0.102
15,PAFAH1B3 (UniProt Q15102),-0.076
16,MRPS27 isoform 2 (UniProt Q92552),-0.063
17,NTMT1 (UniProt Q9BV86),0.001
18,MKRN2 (UniProt Q9H000),0.029
19,NUDT16 (UniProt Q96DE0),0.029

row,Target,log2 fold change
1,MIS12 (UniProt Q9H081),-0.02
2,MYSM1 (UniProt Q5VVJ2),0.07
3,OVCA2 (UniProt Q8WZ82),-0.152
4,NA (UniProt B2RBV5),0.002
5,MT-ND2 (UniProt P03891),0.023
6,NUDCD2 (UniProt Q8WVJ2),-0.037
7,MTFR1L (UniProt Q9H019),-0.036
8,NA (UniProt J3KR12),-0.042
9,NAPG (UniProt Q99747),-0.036
10,OAT (UniProt P04181),-0.019
11,OPA1 isoform 2 (UniProt O60313),-0.054
12,MORF4L2 (UniProt Q15014),0.089
13,MMADHC (UniProt Q9H3L0),0.056
14,MYLK (UniProt Q15746),-0.08
15,NKTR (UniProt P30414),0.014
16,NOL11 (UniProt Q9H8H0),0.007
17,MNAT1 (UniProt P51948),0.011
18,NUP210 (UniProt Q8TEM1),-0.083
19,MORC2 (UniProt Q9Y6X9),-0.293

# Compound: CC1=C(SC2=C1C(=N[C@H](C3=NN=C(N32)C)CC(=O)N)C4=CC=C(C=C4)Cl)C
# Experiment: as above
# Summary of the method: as §1
row,Target,log2 fold change
1,NAT14 (UniProt Q8WUY8),0.055
2,PAAF1 (UniProt Q9BRP4),0.043
3,MKNK1 (UniProt Q9BUB5),0.039
4,MRPL34 (UniProt Q9BQ48),-0.154
5,NIBAN1 (UniProt Q9BZQ8),0.015
6,OSBPL8 (UniProt Q9BZF1),-0.071
7,NMNAT1 (UniProt Q9HAN9),-0.055
8,MSH2 (UniProt P43246),0.051
9,NDUFA6 (UniProt P56556),0.121
10,NDUFB1 (UniProt O75438),-0.059
11,NME2P1 (UniProt O60361),0.079
12,NCOR1 (UniProt O75376),0.06
13,PAFAH1B3 (UniProt Q15102),0.139
14,MRPS27 isoform 2 (UniProt Q92552),0.04
15,NTMT1 (UniProt Q9BV86),0.034
16,MKRN2 (UniProt Q9H000),0.046
17,NUDT16 (UniProt Q96DE0),0.085
18,MIS12 (UniProt Q9H081),0.013
19,MT-ND2 (UniProt P03891),0.123
20,NUDCD2 (UniProt Q8WVJ2),0.113
21,MTFR1L (UniProt Q9H019),-0.009
22,NAPG (UniProt Q99747),0.044
23,OAT (UniProt P04181),0.083
24,OPA1 isoform 2 (UniProt O60313),0.028
25,MORF4L2 (UniProt Q15014),0.001
26,MMADHC (UniProt Q9H3L0),-0.155
27,MYLK (UniProt Q15746),-0.053
28,NOL11 (UniProt Q9H8H0),0
29,MNAT1 (UniProt P51948),0.088
30,NUP210 (UniProt Q8TEM1),0.059

# Compound: CC1=C2C(=CC=C1)N=C(N(C2=O)C3=CC=CC=C3C)CN4C=NC5=C(N=CN=C54)N
# Experiment: as above
# Summary of the method: as §1
row,Target,log2 fold change
1,NAT14 (UniProt Q8WUY8),-0.087
2,PAAF1 (UniProt Q9BRP4),0.076
3,MKNK1 (UniProt Q9BUB5),0.065
4,MRPL34 (UniProt Q9BQ48),-0.073
5,NIBAN1 (UniProt Q9BZQ8),0.056
6,OSBPL8 (UniProt Q9BZF1),0.007
7,NMNAT1 (UniProt Q9HAN9),-0.088
8,MSH2 (UniProt P43246),0.105
9,NDUFA6 (UniProt P56556),0.104
10,NDUFB1 (UniProt O75438),-0.056
11,NME2P1 (UniProt O60361),0.063
12,NCOR1 (UniProt O75376),0.002
13,PAFAH1B3 (UniProt Q15102),0.128
14,MRPS27 isoform 2 (UniProt Q92552),0.01
15,NTMT1 (UniProt Q9BV86),0.079
16,MKRN2 (UniProt Q9H000),0.143
17,NUDT16 (UniProt Q96DE0),-0.045
18,MIS12 (UniProt Q9H081),0.064
19,MT-ND2 (UniProt P03891),-0.118
20,NUDCD2 (UniProt Q8WVJ2),0.099
21,MTFR1L (UniProt Q9H019),0.066
22,NAPG (UniProt Q99747),0.073
23,OAT (UniProt P04181),0.05
24,OPA1 isoform 2 (UniProt O60313),0.021
25,MORF4L2 (UniProt Q15014),-0.002
26,MMADHC (UniProt Q9H3L0),0.057
27,MYLK (UniProt Q15746),0.096
28,NOL11 (UniProt Q9H8H0),-0.008
29,MNAT1 (UniProt P51948),0.005
30,NUP210 (UniProt Q8TEM1),0.037
